Shown are actives, neighbours in structure and some others; about 3.8% of the full set was active somewhere.
TGFb SMAD3 inh: inhibitors of TGF-b signaling; HepG2 CAGA-GFP TGF-b/SMAD3 reporter, GFP fluorescence, 18 h; TGF-beta stimulated, 500 pg/mL final; Potency, µM (highest dose often 46.1 µM), for the others: at the highest dose activity, negative = inhibition, usual class: inhibitors; 410,000 compounds, 1.2% hits; note: % is set by controls: 0 for no effect and ±100 for the full control effect; nearly all actives have a fitted effect of over 65% in size
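Cell-based qHTS in HEPG2 carrying a CAGA-GFP Smad reporter; compounds added before 500 pg/mL final TGF-beta, 18 h incubation at 37 degrees C, GFP fluorescence quantified per cell by imaging cytometry.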
HT1080 IDH1KD tx: kills HT-1080 cells with IDH1 knockdown. HT-1080 IDH1 knockdown viability, ATP luminescence, 48 h. Potency, µM (series often up to 46.1 µM), for inactives: top-dose activity, negative = toxicity, hits mostly cytotoxic. 360,000 compounds, 2% hits. AID 686971;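 note: 0% = DMSO wells and -100% = cell-free medium wells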
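Knockdown cells (IDH1KD HT-1080) received compounds 2 h after plating at 750 cells/well and were kept 48 h at 37 °C in 5% FBS RPMI. A CellTiter-Glo luminescence read gave % activity for curve fitting.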
HepG2 viability: counter-screen for TGF-b inhibitors: cytotoxicity in HepG2 cells; HepG2 CAGA-GFP viability, ATP luminescence, 18 h; Potency, µM (doses to about 46.1 µM), for the others: top-dose activity change, negative = cytotoxicity, usual class: cytotoxic; 410,000 compounds, 0.76% hits
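HepG2 CAGA-GFP cells (1000/well, DMEM with 1% FBS) received compound, then TGF-beta at 500 pg/mL final, and were incubated 18 hours at 37 degrees C. Viability was read by CellTiter-Glo luminescence. Media-only wells were set as complete cell-killing and DMSO as no toxicity.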
ATXN2 expr inh: ATXN2 expression inhibition | AID 1745845 | 360,000 compounds, 0.72% hits | Potency, µM (series often up to 57 µM), for the others: at the highest dose activity change, negative = inhibition, actives largely listed as inhibitors | HEK-293 ATXN2-luciferase reporter, luminescence, 24 h; note: % is set by controls: 0 for no effect and ±100 for the full control effect; nearly all actives have a fitted effect of over 55% in size
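ATXN2-luciferase reporter cells (luciferase flanked by upstream and downstream ATXN2 gene portions) were treated 24 h at 37 °C with compounds at up to 57 uM. SteadyGlo luminescence gave expression; GF-AFC fluorescence gave viability.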
S2 tox: cell viability loss in ATXN counter-screen; S2 cells (HEK-293 line with an ATXN2-luciferase reporter) viability, CellTiter-Fluor protease fluorescence, 24 h; Potency, µM (titrated, usually from 56.7 µM), usual class: cytotoxic; 400,000 compounds, 0.49% hits; AID 651635; note: nearly all actives have a fitted effect of over 40% in size
HT1080-NT tox: kills 2HG-producing HT-1080-NT fibrosarcoma cells; Potency, µM (titrated, usually from 46.1 µM), inactives show at the highest dose activity, negative = less viability, most hits filed as cytotoxic; HT-1080-NT fibrosarcoma viability, CellTiter-Glo ATP luminescence, 48 h; 360,000 compounds, 1.6% hits;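 note: NT is the 2HG producing partner of a matched IDH1 knockdown line; 0% = DMSO-treated cells and -100% = media-only wells without cells; nearly all actives have a fitted effect of over 55% in size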
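750 cells/well, RPMI + 5% FBS; 2 h settle, compound pin-transfer, 48 h at 37 degrees C. CellTiter-Glo 10 min RT, luminescence. Normalized to DMSO and media-only wells.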
* marks the source's active call; other numbers are inactive results; i = inactive; ? = inconclusive; / = no result given; ! = a repeat was not active. Calls come from the whole dose curve; as a rule, active = well fitted curve in the direction sought with a large enough effect; inconclusive = small, poorly fitted or top-dose-only effect, or another doubt; inactive = no such curve, though single readings can be large; an effect the other way counts as inactive or inconclusive. Potency is the fitted concentration of half-maximal effect.

SMILES	TGFb SMAD3 inh	HT1080 IDH1KD tx	HepG2 viability	ATXN2 expr inh	S2 tox	HT1080-NT tox
C(=C\c1c[nH]c2ccccc12)/c1ccc2ccccc2n1	11.7%	/	-45.4%	/	/	/
COc1ccc(CCNC(=O)CSc2nc3scc(-c4ccccc4)c3c(=O)[nH]2)cc1	12.6µM*	-2.7%	-33.8%	-15.8%	i	-20.6%
Cn1nc(C(=O)NCCN2Cc3ccccc3OC(c3ccsc3)C2)c2ccccc2c1=O (stereo not drawn)	/	/	/	/	i	/
CO[C@H]1[C@H](NC(=O)C(C)C)c2ccccc2C12CCN(Cc1c(C)nn(C)c1Cl)CC2	/	/	/	/	i	/
CCCC1=Nc2cc(C(=O)NCCOC)ccc2Sc2ccccc21	/	/	7.0%	/	/	/
O=C(NCCNC1CCC(c2ccccc2)CC1)c1ccc(F)cc1 (stereo not drawn)	?	?	-43.5%	?	i	20.6µM*
COCCNC(=O)C1=C(N)C(C(=O)Nc2ccc(C)c(S(=O)(=O)N3CCCCC3)c2)SC1=Nc1ccc(C)cc1C (stereo not drawn)	?	?	-25.2%	-8.7%	i	12.6µM*
CC1(C)CC(N2CCN(Cc3ccccc3)CC2)=CC(=[N+]2CCCCC2)C1	?	?	-40.5%	?	i	-26.6%
CC(=O)N(c1onc(C)c1C)S(=O)(=O)c1ccc(N)cc1	/	/	/	-3.4%	i	/
CCCCC(=O)N1C/C=C\C(c2ccc(OC)cc2)N(Cc2ccc(F)cc2)C(=O)C1C (stereo not drawn)	?	/	-20.2%	/	/	/
C/C(CC(=O)Nc1ccc(Cl)c(C(F)(F)F)c1)=N\NC(=O)c1cc2ccccc2cc1O	?	16.4µM*	-37.3%	?	?	?
Cn1cnc([N+](=O)[O-])c1S(=O)(=O)Oc1ccccc1	?	23.1µM*	-189.4%	?	/	?
O=C(CN1CCOCC1)NN=Cc1ccc([N+](=O)[O-])o1	?	?	-45.9%	-31.9%	i	-20.6%
CCN1CCN(c2oc(-c3ccc(COc4ccc(C)cc4)o3)nc2C#N)CC1	8.1%	/	-32.0%	-33.6%	?	/
COc1ccc(NC(=O)c2c(C)oc3ccc(O)c(CN4CCC(C)CC4)c23)cc1Cl	12.6µM*	/	10µM*	-19.4%	14.1µM*	/
O=C(CSc1ncnc2sc3c(c12)CCCCC3)NCc1ccco1	?	16.4µM*	-1.5%	2.8%	i	?
Nc1ncnc2c1ncn2Cc1c(F)cccc1Cl	/	/	/	8.7%	i	/
COC(=O)c1cc2nc(-c3ccccc3)cc(C)n2n1	?	2.1%	10.0%	0.6%	i	4.0%
CCc1cccc(CC)c1NC(=O)c1c(C)oc2ccc(O)c(CN3CCCC3)c12	-10.0%	/	-29.4%	-24.8%	15.8µM*	/
Cc1c(C(=O)NCC2Cc3cccc(-c4cncnc4)c3O2)c(-c2ccccc2)nn1-c1ccccc1 (stereo not drawn)	/	/	/	/	i	/
COc1ccccc1S(=O)(=O)N1CCN(c2nc(-c3cccs3)nc3ccccc23)CC1	/	0.0%	/	/	/	7.4%
COc1cccc(OCc2nc3ccccc3n2CCOc2ccc(C)cc2)c1	?	/	-28.5%	-21.7%	i	/
Oc1c(C(Nc2nccs2)c2ccc(C(F)(F)F)cc2)ccc2cccnc12 (stereo not drawn)	22.4µM*	?	-30.1%	12.6µM*	i	?
NC(Cc1ccc(C(F)(F)F)cc1)c1csc(Nc2ccc(S(N)(=O)=O)cc2)n1 (stereo not drawn)	?	?	-73.7%	?	?	20.6µM*
CCCN(CC(=O)Nc1ccccc1C)C(=O)CCl	5.62µM*	4.11µM*	-79.2%	?	?	8.2µM*
SMILES	TGFb SMAD3 inh	HT1080 IDH1KD tx	HepG2 viability	ATXN2 expr inh	S2 tox	HT1080-NT tox
COc1ccc(CC(N)c2csc(Nc3ccc(C(=O)c4ccccc4)cc3)n2)cc1 (stereo not drawn)	?	?	-111.5%	35.5µM*	?	?
N=c1ccn(CC(=O)c2ccc(-c3ccccc3)cc2)cc1	?	16.4µM*	-26.2%	2.99µM*	i	?
COC(=O)C1=C(C)N(Cc2ccccc2)C(=NCc2cccc(C(F)(F)F)c2)N[C@H]1c1cccc(C(F)(F)F)c1	10µM*	?	17.8µM*	28.2µM*	17.8µM*	?
COc1ccc(Nc2c(-c3ccco3)nc3ccc(C)cn23)cc1	3.5%	-1.6%	-0.3%	/	i	-2.7%
Cc1ccc(C)c(N2CCN(C(=O)C3CCCN(c4ncnc5c4nc4n5CCCCC4)C3)CC2)c1 (stereo not drawn)	17.8µM*	17.3%	-45.3%	?	?	16.3%
COc1ccc(-c2cn[nH]c2-c2ccc(OCc3ccccc3)cc2O)cc1OC	?	13µM*	-53.9%	-26.4%	?	?
COC(=O)CC1(CC(N)=O)SCCS1	?	?	14.1µM*	-8.8%	i	-4.5%
CC(C)CC(N)c1csc(Nc2ccc(C(=O)c3ccccc3)cc2)n1 (stereo not drawn)	17.8µM*	-21.1%	15.8µM*	?	?	?
CC(=O)Nc1ccc(NC(=O)COC(=O)c2ccccc2OCc2cccc(Br)c2)cc1	-4.6%	/	8.1%	/	/	/
Oc1ccccc1/C=N/NC(=S)NC1CC2CCC1C2 (stereo not drawn)	?	?	-55.3%	7.9%	?	20.6µM*
COc1ccc(C2CC(c3ccccc3)=NN2C(=O)c2cccs2)cc1 (stereo not drawn)	-21.2%	?	-19.3%	42.3%	i	?
C[C@@H]1C[C@@H](CC(=O)NCC2Cc3cccc(-c4ccncc4)c3O2)NC(=S)N1 (stereo partly drawn)	/	/	/	/	i	/
COc1ccc2c(c1)-c1nc(-n3ncc(C(=O)N(C)CC4CCCN(C)C4)c3C3CC3)ncc1CC2 (stereo not drawn)	/	/	/	/	i	/
O=C(Cc1ccccn1)c1ccc(Cl)cc1	?	-0.8%	-15.9%	13.3%	i	16.4%
NC1=NC(=O)/C(=C\c2ccc(-c3ccccc3[N+](=O)[O-])o2)S1	/	?	/	/	/	20µM*
NC(c1csc(Nc2ccc(C(=O)c3ccccc3)cc2)n1)C1CCCCC1 (stereo not drawn)	?	14.6µM*	-103.2%	?	/	?
CCOc1ccc(C(=O)Nc2ccc(S(=O)(=O)N3C[C@@H]4C[C@@H](C3)c3cccc(=O)n3C4)cc2)cc1	-12.4%	23.1µM*	-8.7%	-20.9%	i	?
Oc1ccc2ccccc2c1/C=N/c1nc2c(s1)CCCC2	?	23.1µM*	0.2%	-0.1%	i	?
COc1ccc(/C=C2\C=Cc3ccccc32)cc1OC	-17.2%	/	-17.1%	/	/	/
